# Test results as given in PubChem BioAssay (NCATS).
# Where “and” joins values, the source holds several entries; their conditions need not be identical. Identical values can stand only once. Records with an inconclusive call do not appear. A structure can be active in one record and inactive in another. Calls of active or inactive are those of the source. Unless noted, calls follow the shape of the dose curve; as a rule, active = well fitted curve in either direction with a large enough effect (not every such curve was filed as active); inconclusive = small, poorly fitted or top-dose-only effect, or another doubt; inactive = flat fitted curve, though single readings scatter.
# Legend:
# [1] = molecular target: Lysosomal acid glucosylceramidase (Homo sapiens) (UniProt P04062); experiment: Glucocerebrosidase-p2 (AID 348; in the data active = potency below about 10 µM; also: potency is read from the fitted curve at half-maximal effect); settings: purified GBA, blue fluorogenic substrate, 40 min
# Chain of Lysosomal acid glucosylceramidase (Homo sapiens) (P04062 whole entry, looked up): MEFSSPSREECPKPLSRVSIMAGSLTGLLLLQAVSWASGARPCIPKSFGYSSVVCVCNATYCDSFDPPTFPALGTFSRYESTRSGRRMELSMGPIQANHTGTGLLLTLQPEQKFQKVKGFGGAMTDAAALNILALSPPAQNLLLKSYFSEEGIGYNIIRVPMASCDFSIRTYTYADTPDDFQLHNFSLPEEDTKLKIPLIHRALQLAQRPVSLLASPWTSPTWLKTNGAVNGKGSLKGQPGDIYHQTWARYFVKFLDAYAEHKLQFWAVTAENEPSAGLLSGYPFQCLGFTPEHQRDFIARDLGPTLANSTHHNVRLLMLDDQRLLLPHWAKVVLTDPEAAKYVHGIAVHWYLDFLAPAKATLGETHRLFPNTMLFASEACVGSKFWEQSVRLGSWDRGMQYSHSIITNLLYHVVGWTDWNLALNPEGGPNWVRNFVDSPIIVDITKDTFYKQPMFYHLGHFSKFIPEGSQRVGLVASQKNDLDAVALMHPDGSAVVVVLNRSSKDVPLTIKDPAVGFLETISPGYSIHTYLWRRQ
# Procedure, shortened: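 Compounds titrated from 0.6 nM upwards against 0.2 nM enzyme in pH 5.9 citric acid/KH2PO4, taurocholate, tween-20; blue fluorogenic substrate 80 uM, 40 min room temperature, stopped and read Ex 365/Em 440 for AC50.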
# [2] = AP1 Signaling Pathway (AID 357); settings: ME-180 AP-1-bla reporter, EGF-induced, beta-lactamase ratio, 5 h;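 also: ME-180 reporter cells stimulated with EGF at its EC50 level; % is scaled to controls: 0 for no effect and ±100 for the full control effect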
# Procedure, shortened: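 Cells are seeded overnight, exposed to compound titrations and an EC50 level of EGF for 5 hours at 37 °C, then loaded with CCF4 dye for 2.5 hours. Beta-lactamase activity under the AP-1 element is read as a blue/green ratio.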
# [3] = Cell Viability - BJ (AID 421; calls by dose curve;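 also: potency is read from the fitted curve at half-maximal effect; cells exposed to compound for 40 hours at 37 °C before readout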); settings: BJ fibroblast viability, qHTS
# Procedure, shortened: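 Cytotoxicity as drop in intracellular ATP (CellTiter-Glo, 20 min RT) after 40 hr compound exposure of BJ fibroblasts at 37 °C. Titrations scaled between DMSO and 100 uM tamoxifen, Hill-fitted for AC50.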
# [4] = Cell Viability - Jurkat (AID 426;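 active = dose-dependent loss of cell ATP signal giving a full or clear fitted curve, ranked by lower potency value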;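 also: potency is read from the fitted curve at half-maximal effect; cells exposed to compound for 40 hours at 37 °C before ATP read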); settings: qHTS
# Procedure, shortened: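 Seed 5000 Jurkat E6-1 cells/well; add compound; incubate 40 hr at 37 °C; add CellTiter-Glo; wait 20 min at room temperature; read luminescence. Fit concentration-response with Hill equation for AC50.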
# [5] = Cell Viability - Hek293 (AID 427;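 active = compounds whose dose-response curve shows a full or clear partial loss of cell viability, called from curve shape rather than a numeric limit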;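 also: potency is read from the fitted curve at half-maximal effect; cells exposed to compound for 40 hours at 37 °C before reading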); settings: qHTS
# Procedure, shortened: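 Luminescent ATP content (CellTiter-Glo, 20 min at room temperature) was measured after a 40 hr, 37 °C compound exposure of HEK293 cells. AC50 values came from Hill-equation fits of qHTS concentration-response data normalized to DMSO and 100 uM tamoxifen.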
# [6] = Cell Viability - HepG2 (AID 433; calls by dose curve;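 also: potency is read from the fitted curve at half-maximal effect; potency for ATP loss meaning cytotoxicity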); settings: qHTS
# Procedure, shortened: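 Cytotoxicity is scored as loss of intracellular ATP in HepG2 cells exposed to compounds for 40 h. Concentration-response curves, normalized to DMSO and 100 uM tamoxifen, give AC50 values.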
# [7] = Cell Viability - MRC5 (AID 434; calls by dose curve;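 also: potency is read from the fitted curve at half-maximal effect; cells exposed to compound for 40 hours at 37 °C; potency reflects cytotoxicity seen as loss of intracellular ATP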); settings: MRC5 lung fibroblast viability, qHTS
# Procedure, shortened: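 qHTS cytotoxicity in human lung fibroblast MRC5 cells; 40 hr treatment, 37 °C; cellular ATP by luciferase luminescence; DMSO = 0%, 100 uM tamoxifen = 100% inhibition; Hill-fit AC50.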
# [8] = molecular target: Cytochrome P450 1A2 (Homo sapiens) (UniProt P05177); experiment: p450-cyp1a2 (AID 410; calls by dose curve; also: potency is read from the fitted curve at half-maximal effect;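 as to activity change, negative = inhibition: -100% = full effect of reference inhibitor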); settings: recombinant CYP1A2, luciferin-ME demethylation, luminescence; series mostly up to 57 µM
# Chain of Cytochrome P450 1A2 (Homo sapiens) (P05177 whole entry, looked up): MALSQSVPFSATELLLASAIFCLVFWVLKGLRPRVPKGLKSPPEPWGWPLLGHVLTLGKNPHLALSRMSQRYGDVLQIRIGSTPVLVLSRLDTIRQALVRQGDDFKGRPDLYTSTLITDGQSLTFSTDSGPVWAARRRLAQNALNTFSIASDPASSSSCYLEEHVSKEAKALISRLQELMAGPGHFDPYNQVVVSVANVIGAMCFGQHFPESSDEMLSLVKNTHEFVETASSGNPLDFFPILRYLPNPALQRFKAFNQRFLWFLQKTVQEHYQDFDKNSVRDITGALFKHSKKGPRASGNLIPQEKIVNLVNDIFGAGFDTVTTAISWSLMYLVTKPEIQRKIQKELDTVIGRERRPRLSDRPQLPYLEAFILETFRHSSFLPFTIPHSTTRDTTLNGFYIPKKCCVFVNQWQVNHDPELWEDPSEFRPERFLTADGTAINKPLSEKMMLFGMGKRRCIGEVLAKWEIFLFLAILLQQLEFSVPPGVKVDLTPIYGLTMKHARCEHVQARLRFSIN
# Procedure, shortened: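 Inhibition was calculated relative to 57 uM furafylline (full inhibition). The reaction used human CYP1A2 at 20nM with Luciferin-ME at its Km, 100uM, driven by an NADPH-regenerating system for 60 min at room temperature.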
# [9] = Stat Signaling Pathway (AID 446); settings: ME-180 SIE beta-lactamase reporter, IL-6 stimulated, 5 h;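 also: ME-180 cervical cancer cells given 40 pM IL-6 alongside compound; SIE-controlled beta-lactamase reporter measured as 460/530 nm FRET emission ratio; % is scaled to controls: 0 for no effect and ±100 for the full control effect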
# Procedure, shortened: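 Reporter line: ME-180 cervical carcinoma, SIE-beta-lactamase. Treatment: compound with 40 pM IL-6, 5 hrs, 37 C, in low-serum OPTI-MEM with 10 mM HEPES pH 7.3. Detection: 460/530 nm fluorescence.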
# [10] = NFAT Signaling Pathway (AID 444); settings: Jurkat NFAT-bla M1, carbachol, beta-lactamase ratio, 5 h;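 also: carbachol stimulus at about its EC50 of 1 µM final; % is scaled to controls: 0 for no effect and ±100 for the full control effect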
# Procedure, shortened: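 Read-out: CCF4 FRET ratio (460 nm/530 nm) after 1 h RT dye loading, used for %activity and AC50 from titration series. Cells: Jurkat NFAT-β-lactamase/M1 line, treated with compound plus 1 uM carbachol for 5 h, 37 °C.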
# [11] = at 38 µM (top of the series) unless noted
compound,measurement,setting,value
CN(C)c1ccc(C(=C2C=CC(=[N+](C)C)C=C2)c2ccccc2)cc1,Potency,[1],> 11.4 µM (inactive)
same,"activity change, negative = inhibition",[2]; at 7.69 µM (top of the series),0.139% (inactive)
same,Potency,[3],1.14 µM (active)
same,Potency,[4],0.0233 µM (active)
same,Potency,[5],0.244 µM (active)
same,Potency,[6],0.494 µM (active)
same,Potency,[7],0.458 µM (active)
NC[C@@H]1O[C@H](C23CC4CC(CC(C4)C2)C3)Cc2c1ccc(O)c2O,"activity change, negative = inhibition",[2]; at 38 µM (top of the series),-6.97% (inactive)
same,Potency,[8],inactive
same,"activity, negative = inhibition",[9]; at 38 µM (top of the series),0.327% (inactive)
O=c1[nH]c2cc([N+](=O)[O-])c([N+](=O)[O-])cc2[nH]c1=O,"activity change, negative = inhibition",[2]; at 38 µM (top of the series),-3.93% (inactive)
same,Potency,[8],inactive
same,"activity change, negative = inhibition",[10]; [11],4.52% (inactive)
same,"activity, negative = inhibition",[9]; at 38 µM (top of the series),21% (inactive)
Cc1c(Nc2ncccc2C(=O)O)cccc1C(F)(F)F,"activity change, negative = inhibition",[2]; at 17.2 µM (top of the series),-17.9% (inactive)
same,Potency,[8],12.6 µM (active)
same,"activity change, negative = inhibition",[10]; [11],-13.1% [at 17.2 µM] (inactive)
same,"activity, negative = inhibition",[9]; at 17.2 µM (top of the series),-19.6% (inactive)
NCCCS(=O)(=O)O,"activity change, negative = inhibition",[2]; at 38 µM (top of the series),-1.95% (inactive)
same,Potency,[8],inactive
same,"activity change, negative = inhibition",[10]; [11],29% (inactive)
same,"activity, negative = inhibition",[9]; at 38 µM (top of the series),-2.17% (inactive)
c1cnc2c(c1)ccc1cccnc12,Potency,[1],> 11.4 µM (inactive)
same,Potency,[8],3.98 µM (active) and 2 µM (active)
same,Potency,[3],> 92 µM (inactive)
same,Potency,[4],8.24 µM (active)
same,Potency,[5],2.4 µM (active)
same,Potency,[6],4.55 µM (active)
same,Potency,[7],> 92 µM (inactive)
same,"activity, negative = inhibition",[9]; at 38 µM (top of the series),-9.47% (inactive)
COc1cc2c(CCNC(C)=O)c[nH]c2cc1Cl,"activity change, negative = inhibition",[2]; at 38 µM (top of the series),-0.206% (inactive)
same,Potency,[8],1 µM (active) and 126 nM (active)
same,"activity change, negative = inhibition",[10]; [11],-9.13% (inactive)
same,"activity, negative = inhibition",[9]; at 38 µM (top of the series),-15.8% (inactive)
Oc1ccccc1O,"activity change, negative = inhibition",[2]; at 38 µM (top of the series),-9.38% (inactive)
same,Potency,[8],inactive
same,Potency,[3],> 92 µM (inactive)
same,Potency,[4],3.17 µM (active)
same,Potency,[5],30.1 µM (active)
same,Potency,[6],> 92 µM (inactive)
same,Potency,[7],> 92 µM (inactive)
same,"activity change, negative = inhibition",[10]; [11],1.49% (inactive)
Cc1ccc(O)c(N=Nc2ccccc2)n1,"activity change, negative = inhibition",[2]; at 38 µM (top of the series),17.2% (inactive)
same,Potency,[8],794 nM (active) and 158 nM (active)
same,"activity change, negative = inhibition",[10]; [11],-10.8% (inactive)
same,"activity, negative = inhibition",[9]; at 38 µM (top of the series),-4.23% (inactive)
NCCSSCCN,Potency,[1],> 11.4 µM (inactive)
same,"activity change, negative = inhibition",[2]; at 7.69 µM (top of the series),-2.06% (inactive)
same,"activity change, negative = inhibition",[2]; at 38 µM (top of the series),-9.31% (inactive)
same,Potency,[8],inactive
same,"activity change, negative = inhibition",[10]; at 7.69 µM (top of the series),0.926% (inactive)
same,"activity change, negative = inhibition",[10]; at 38 µM (top of the series),-3.66% (inactive)
same,"activity, negative = inhibition",[9]; at 7.69 µM (top of the series),-10% (inactive)
same,"activity, negative = inhibition",[9]; at 38 µM (top of the series),-21.5% (inactive)
Cn1c(=O)c2[nH]c(-c3ccccc3)nc2n(C)c1=O,"activity change, negative = inhibition",[2]; at 38 µM (top of the series),14.7% (inactive)
same,Potency,[8],2 µM (active)
same,"activity change, negative = inhibition",[10]; [11],3.48% (inactive)
same,"activity, negative = inhibition",[9]; at 38 µM (top of the series),-0.0891% (inactive)
N[C@H](CCCP(=O)(O)O)C(=O)O,Potency,[8],inactive and 31.6 µM (active) and 25.1 µM (active)
same,"activity change, negative = inhibition",[10]; [11],-6.29% (inactive)
same,"activity, negative = inhibition",[9]; at 38 µM (top of the series),14.7% (inactive)
O=C(O)[C@@H]1C[C@@H](C(=O)O)N1,Potency,[8],31.6 µM (active)
COC1=C(OC)C(=O)c2ccccc2C1=O,Potency,[8],3.98 µM (active)
same,"activity change, negative = inhibition",[10]; [11],-8.88% (inactive)
N=C(N)SCCc1ccc(CCSC(=N)N)cc1,Potency,[8],inactive
Oc1cc2c(cc1O)CN(C(=S)NCCc1ccc(Cl)cc1)CCC2,Potency,[8],12.6 µM (active) and 20 µM (active)
same,"activity change, negative = inhibition",[10]; [11],-18.1% (inactive)
same,"activity, negative = inhibition",[9]; at 38 µM (top of the series),6.62% (inactive)
CCOc1ccc2nc(S(N)(=O)=O)sc2c1,"activity change, negative = inhibition",[2]; at 17.2 µM (top of the series),7.72% (inactive)
same,"activity, negative = inhibition",[9]; at 17.2 µM (top of the series),12.3% (inactive)
N=c1ccn2c(n1)O[C@H]1[C@H](O)[C@@H](CO)O[C@H]12,Potency,[8],inactive
C[C@@H](NC(=O)/C(C#N)=C/c1ccc(O)c(O)c1)c1ccccc1,Potency,[8],31.6 µM (active)
O=C1C(SCCO)=C(SCCO)C(=O)c2ccccc21,Potency,[8],12.6 µM (active) and 631 nM (active)
same,"activity change, negative = inhibition",[10]; [11],-94.5% (active)
same,"activity, negative = inhibition",[9]; at 38 µM (top of the series),134% (active)
Cn1cc(C2=C(c3ccc(Cl)cc3Cl)C(=O)NC2=O)c2ccccc21,Potency,[8],3.16 µM (active)
COc1ccccc1CNCCCCCCNCCCCCCCCNCCCCCCNCc1ccccc1OC,Potency,[8],inactive
NC(N)=NC(=O)c1nc(Cl)c(N2CCCCCC2)nc1N,"activity change, negative = inhibition",[2]; at 38 µM (top of the series),21.5% (inactive)
same,Potency,[8],1 µM (active)
same,"activity, negative = inhibition",[9]; at 38 µM (top of the series),1% (inactive)
COc1ccc(/C=C/C(=O)Nc2ccccc2C(=O)O)cc1OC,"activity change, negative = inhibition",[2]; at 17.2 µM (top of the series),-28.6% (inactive)
same,"activity change, negative = inhibition",[10]; [11],22.7% [at 17.2 µM] (inactive)
same,"activity, negative = inhibition",[9]; at 17.2 µM (top of the series),-24.7% (inactive)
CCCn1c(=O)c2[nH]c(-c3ccc(OCC(=O)NCCN)cc3)nc2n(CCC)c1=O,Potency,[8],inactive
same,"activity change, negative = inhibition",[10]; [11],-8.17% (inactive)
same,"activity, negative = inhibition",[9]; at 38 µM (top of the series),-14% (inactive)
COc1ccccc1N1CCN(CCCCNS(=O)(=O)c2cccc3c(N(C)C)cccc23)CC1,"activity change, negative = inhibition",[2]; at 38 µM (top of the series),1.98% (inactive)
same,Potency,[8],inactive
same,"activity, negative = inhibition",[9]; at 38 µM (top of the series),-7.18% (inactive)
COc1cc(/C=C/C(=O)CC(=O)/C=C/c2ccc(O)c(OC)c2)ccc1O,"activity change, negative = inhibition",[2]; at 17.2 µM (top of the series),22.5% (inactive)
same,Potency,[4],28.2 µM (active)
same,Potency,[5],42.7 µM (active)
same,Potency,[6],> 92 µM (inactive)
same,Potency,[7],45.2 µM (active)
same,"activity, negative = inhibition",[9]; at 17.2 µM (top of the series),-22.7% (inactive)
CN(C)c1nc(N)c(C(=O)N=C(N)N)nc1Cl,Potency,[8],1 µM (active)
same,"activity change, negative = inhibition",[10]; [11],-15.7% (inactive)
same,"activity, negative = inhibition",[9]; at 38 µM (top of the series),19% (inactive)
O=C(c1cc(O)c(O)c([N+](=O)[O-])c1)c1ccccc1F,Potency,[8],inactive
same,"activity change, negative = inhibition",[10]; [11],0.576% (inactive)
same,"activity, negative = inhibition",[9]; at 38 µM (top of the series),-12.2% (inactive)
